PubChem BioAssay AID588442 (The Scripps Research Institute Molecular Screening Center, 2011)
Entries with a potency or affinity are not part of this list. Where a structure was tested more than once in an assay, its records may differ in their call. Unmarked numbers belong to inactive results.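 How the source made its calls: active means EC50 of 10 µM or lower; inactive means EC50 above 10 µM or not measured.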

Assay: optical interference in Abeta FP readout, dose response, artefact control for IDE activator project, biochemical, fluorescence polarization (AID 588442)
Conditions: FP artifact counterscreen, fluorescein-Abeta, no enzyme activity

C[n+]1c2cc(N)ccc2cc2ccc(N)cc21
EC50: > 54.7 µM
